Screening data deposited in PubChem BioAssay by National Center for Advancing Translational Sciences (NCATS).
An excerpt weighted towards active compounds, which were near 7.5% of everything screened.
Luc counter – Kinase-Glo luciferase inhibition (counter-screen); Q27757; Kinase-Glo luciferase, ATP luminescence, 8 min; Potency, µM (titrated, usually from 38.3 µM), inactives show at the highest dose activity change, negative = inhibition, most hits filed as inhibitors; 200,000 compounds, 0.28% hits; note: % is set by controls: 0 for no effect and ±100 for the full control effect; nearly all actives have a fitted effect of over 60% in size
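Inhibition of Kinase-Glo luciferase light generation was assessed at 10 uM ATP in pH 7.2 imidazole buffer, with luminescence measured after eight minutes at ambient temperature.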
ELG1 genotox – inducers of genotoxicity in HEK293T ELG1-luciferase cells; 330,000 compounds, 1.3% hits; HEK293T ELG1-luciferase reporter, luminescence, 16 h; AID 504466; Potency, µM (top dose mostly 46 µM), inactives show at the highest dose activity change, positive = activation, most hits filed as activators; note: % of control where 0% means no effect; nearly all actives have a fitted effect of over 60% in size
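Luminescence read-out: rising ELG1-luciferase signal, reflecting elevated ELG1 protein under genetic stress, flags genotoxic compounds. Cells were treated for 16 hr at 37 °C before ONE-Glo detection.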
NPC1 prom act – activates the NPC1 promoter | AID 485313 | Potency, µM (doses to about 9.22 µM), for the others: at the top dose activation, actives largely listed as activators | Huh7 NPC1 promoter luciferase reporter, 24 h | 320,000 compounds, 2.4% hits; note: % of control where 0% means no effect; nearly all actives have a fitted effect of over 60% in size
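Huh7 reporter cells (NPC1 promoter driving luciferase) are dosed with compound for 24 h at 37 °C, 5% CO2; luciferase detection reagent is then added and luminescence measured after 10 min at ambient temperature.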
FLuc modulator – firefly luciferase modulation, counter-screen for miR-21 project | Potency, µM (series often up to 57.5 µM), for inactives: at the highest dose activity change, negative = inhibition, actives largely listed as inhibitors | purified FLuc, Km substrates, luminescence inhibition | 360,000 compounds, 6.9% hits | P08659 | AID 588342;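 note: plate controls were vehicle for no effect and reference inhibitor for full effect; nearly all actives have a fitted effect of over 55% in size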
Target sequence (P08659 whole entry, looked up): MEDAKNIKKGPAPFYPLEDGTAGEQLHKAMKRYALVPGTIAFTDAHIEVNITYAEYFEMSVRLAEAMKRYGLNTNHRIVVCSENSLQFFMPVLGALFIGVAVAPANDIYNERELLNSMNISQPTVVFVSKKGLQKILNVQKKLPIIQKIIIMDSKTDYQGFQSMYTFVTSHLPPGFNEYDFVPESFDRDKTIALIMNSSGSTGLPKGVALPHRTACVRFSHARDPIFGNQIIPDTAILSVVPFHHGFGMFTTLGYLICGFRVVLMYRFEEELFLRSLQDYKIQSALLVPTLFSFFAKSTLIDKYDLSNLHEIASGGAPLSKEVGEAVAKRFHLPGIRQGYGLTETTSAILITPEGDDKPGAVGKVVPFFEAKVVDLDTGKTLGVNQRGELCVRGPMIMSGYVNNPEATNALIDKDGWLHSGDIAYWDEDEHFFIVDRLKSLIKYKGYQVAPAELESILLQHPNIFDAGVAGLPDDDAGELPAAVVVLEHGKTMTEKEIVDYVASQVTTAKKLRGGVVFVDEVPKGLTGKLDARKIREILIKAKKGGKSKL
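Purified P. pyralis luciferase (10nM final) with 10uM D-luciferin and 10uM ATP (Km levels) in 50mM Tris acetate pH 7.5, 10mM Mg acetate, 0.01% Tween-20, 0.05% BSA; qHTS 6-point titration, ~60 µM downward; luminescence read.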
Rab9 promoter act – activators of Rab9 promoter; Huh7 Rab9 promoter-luciferase reporter, luminescence, 24 h; Potency, µM (highest dose often 9.22 µM), without a hit: top-dose activation, negative = inhibition, usual class: activators; 320,000 compounds, 2.8% hits; AID 485297; note: % of control where 0% means no effect; nearly all actives have a fitted effect of over 60% in size
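Rab9 promoter-driven luciferase in stably transfected Huh7 cells; 1500 cells/well rested 2 h, exposed to compound in DMSO for 24 h at 37 °C, 5% CO2. Luminescence read 10 min after adding luciferase reagent at ambient temperature.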
SMN2 splice enh – SMN2 splice variant enhancement | HEK293 SMN2-luciferase splicing reporter, luminescence, 30-36 h | Potency, µM (titrated, usually from 46.1 µM), for the others: at the top dose activity change, positive = activation, actives largely listed as activators | 210,000 compounds, 2.8% hits | AID 1458; note: % of control where 0% means no effect; nearly all actives have a fitted effect of over 55% in size
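qHTS luciferase splicing reporter: luminescence rises when SMN2 exon 7 is included in transfected HEK293 cells. Compound exposure lasted 30-36 h at 37C, with 4.5 mM final sodium butyrate as control, followed by a ONE-Glo read.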
An asterisk follows results filed as active; ? = inconclusive; . = no result given; [ ] = dose if it differs, or a comment. Calls come from the whole dose curve; as a rule, active = well fitted curve in the direction sought with a large enough effect; inconclusive = small, poorly fitted or top-dose-only effect, or another doubt; inactive = no such curve, though single readings can be large; an effect the other way counts as inactive or inconclusive. Potency is the fitted concentration of half-maximal effect.

SMILES	Luc counter	ELG1 genotox	NPC1 prom act	FLuc modulator	Rab9 promoter act	SMN2 splice enh
CC(=O)c1cccc(NC(=O)c2cnn(-c3ccccc3)c2C)c1	.	?	3.2µM*	9.5µM*	4µM*	.
COc1ccccc1-c1nnc(SCc2nc3ccccc3s2)n1C	1%	4%	20%	?	24%	0%
O=c1c2ccccc2nc(-c2ccco2)n1-c1nc2ccccc2s1	2%	6%	7%	15µM*	5%	-14%
O=C(NCc1ccccc1F)c1ccc2c(c1)OCO2	-10%	?	1%	?	12%	-9%
COc1ccccc1/C=C/C=N/n1c(-c2cc(-c3ccccc3)n[nH]2)n[nH]c1=S	.	4%	-3%	5.4µM*	13%	.
COc1ccc(/C=C2\N=C3CCCCCN3C2=O)cc1OC	-2%	4%	14%	?	2%	26%
Cc1cccc(NC(=O)Cc2ccc(-c3ccccc3)cc2)n1	.	-5%	-2%	?	3%	.
CNC(=O)C1CCC(Cn2c(=O)c3sccc3n(CC(=O)N3CCCC(C)C3)c2=O)CC1 (stereo unspecified)	.	.	.	0%	.	.
CCN(c1ccccc1)S(=O)(=O)c1nnc(NC(=O)c2cccs2)s1	.	.	.	0.34µM*	.	.
CCOc1ccc(NC(=O)COc2ccc3c(c2)OCO3)cc1	.	15%	0%	-18%	-3%	.
CC1=C(c2ccccc2)[N+](=O)C2(CCCC2)N1[O-]	12%	2%	-1%	3%	-5%	-2%
N/C(=N\OC(=O)c1ccc(Cl)cc1)c1cccnc1	-23%	8.9µM*	17%	1.3µM*	3%	8%
N#C/C(=N\Nc1ccc(Cl)cc1)C(=N)N1CCCCC1	-8%	5%	0.4µM*	1.7µM*	.	?
Cc1cccc(NC(=O)c2ccc(-c3ccccc3)s2)c1	.	.	.	2.4µM*	.	?
NC(=O)/N=C(\N)NC(=O)c1ccccc1	-1%[7.66 µM]	.	.	.	.	-4%[9.22 µM]
CCN(CC(=O)NCc1cccs1)C(=O)c1cccc(Cl)c1	.	0%	.	.	.	.
CCn1nc(C)c(/C=N/NC(=O)c2c[nH]c3ccccc23)c1C	-4%	?	?	?	3.5µM*	18µM*
CCc1cccc(NC(=O)Nc2cccs2)c1	-2%	?	?	8.5µM*	2.8µM*	13µM*
c1ccc(-n2ncc3c(NCCN4CCOCC4)ncnc32)cc1	-8%	13µM*	?	?	11%	.
Cc1cc(C)c(S(=O)(=O)Nc2ccc(Cl)cn2)c(C)c1	.	-3%	0%	3%	-3%	.
O=C(COCC(=O)N/N=C/c1ccc(F)cc1)N/N=C/c1ccc(F)cc1	-3%	4%	0%	8.5µM*	2%	10%
Cc1ccc(N=Cc2sc(O)c3ccccc23)cc1	-2%	?	2µM*	1.1µM*	1.3µM*	4.5µM*
CC1(c2ccccc2Cl)NC(=O)N(CC(=O)N2c3ccccc3NC(=O)C2(C)C)C1=O (stereo unspecified)	.	1%	-6%	3%	14%	.
CN1CCN(C(=O)CCCN2C(=O)/C(=C/c3ccc(Cl)cc3)SC2=S)CC1	.	-1%	-2%	-11%	-7%	.
CC(=O)c1c(C)[nH]c(C(=O)Nc2ccc(S(=O)(=O)N(C)C)cc2)c1C	.	8%	-9%	-2%	2%	.
SMILES	Luc counter	ELG1 genotox	NPC1 prom act	FLuc modulator	Rab9 promoter act	SMN2 splice enh
CC1CCN(C(=O)CSc2ccc(-c3ccc4c(c3)OCCO4)nn2)CC1	.	-1%	2%	11µM*	14%	.
O=C(Nc1ccc(Oc2ccc(C(=O)O)c(C(=O)O)c2)cc1)c1cccs1	0%	2%	-2%	21µM*	-6%	.
Cc1ccn2c(NCc3ccccc3)c(-c3cccs3)nc2c1	-8%	9%	?	15µM*	3.2µM*	?
COc1ccc2c(c1)CC/C(=C/c1ccccn1)C2=O	.	15%	?	5.4µM*	?	.
CCN=c1scc(-c2ccco2)n1/N=C/c1ccc(OC)c(O)c1	-1%	.	.	5.4µM*	.	?
O=C(Nc1ccncc1)Nc1ccncc1	1%	7%	-8%	0%	-13%	-2%
Nc1cc(C(=O)OCC(=O)c2ccc(CC(=O)N3CCOCC3)s2)ccc1Cl	.	-1%	0%	?	-4%	.
CCOc1ccc(CCNC(=O)c2nn(C)c3c2CSc2ccccc2-3)cc1	.	.	.	-2%	.	.
O=C(O)COn1c(-c2ccccc2)nc2ccc(Cl)cc21	-17%	?	10%	4.8µM*	26%	?
COc1ccc2c(=O)c(-c3ccc(OC)c(OC)c3)coc2c1	.	?	?	7.6µM*	?	.
Nc1nc2nc(-c3ccccc3)cc(=O)n2[nH]1	-6%	-7%	0%	12µM*	17%	0%
CCCn1cc(S(=O)(=O)c2ccc(CC)cc2)c(=O)c2ccccc21	.	.	.	-2%	.	-12%
Cc1ccnc(NCc2ccc(Br)cc2)c1	.	0%	22%	?	12%	.
COc1ccc2oc(C(=O)NC3CCCCC3)c(C)c2c1	.	3.7µM*	3.2µM*	5.4µM*	3.2µM*	.
COc1ccc(/C=N/NC(=S)Nc2ccccc2[N+](=O)[O-])cc1O	-7%	5.2µM*	22%	0.43µM*	-2%	?
CCN(CC)c1ccc(/C=N/Nc2ccc(C)cc2)c(O)c1	1%	9%	14%	?	19%	6%
Cc1ccc(-c2noc(-c3nnn(CC(=O)Nc4cccc(C(F)(F)F)c4)c3N)n2)cc1	.	.	.	-6%	.	.
COCCCn1c(O)c(/C=C2\N=C(C#N)C(=Nc3ccc(C)cc3)O2)sc1=S	.	13%	-18%	6.7µM*	-25%	.
CCCn1c(/C=N/Nc2nc3ccccc3[nH]2)nc2ccccc21	-1%	?	-2%	13µM*	-25%	-29%
CC(Nc1ccc(-c2nc(-c3cccnc3)no2)cc1[N+](=O)[O-])c1ccccc1 (stereo unspecified)	.	.	.	-1%	.	.
CC1CCN(C(=O)CSc2nnc(-c3cccs3)o2)CC1	.	20%	13%	-14%	21%	.
CC1=NN(c2ccccc2)C(=O)/C1=C\N(O)c1ccccc1	.	0%	-2%	?	12%	.
Cc1ccnc(NC(=O)Nc2cccc(F)c2)c1	-17%	0.92µM*	1.6µM*	0.95µM*	1µM*	3.5µM*
CCSC1=N/C(=C\c2ccc(C(=O)O)cc2)C(=O)S1	-3%	-3%	-2%	9.5µM*	2%	-3%
O=C(Nc1cccnc1)c1cc(-c2ccccc2O)on1	.	-2%	0%	1.3µM*	-4%	.
Cc1ccc(NC(=O)c2ccc3nc[nH]c3c2)nc1	.	10%	3%	2%	1%	.
O=Nc1c(-c2c(O)[nH]c3ccccc23)[nH]c2ccccc12	-25%	.	4.6µM*	.	?	13µM*
